Assay results as given in PubChem BioAssay AID1159580 (chemical genetic matrix, 2015).
Among all 5,500 compounds or so, about 2,000 (36%) were called active. About 18% were inconclusive and are not listed. No stated cut-off is given here; in the data, active means normalized growth mostly below about 0.91 (no sharp cut-off); inconclusive means no clear call, values can overlap the other calls; inactive means mostly above about 0.92. The list shows a part of the results.

Assay: chemical genetic growth profiling, strain panel (AID 1159580);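 further: tested at 20 µM; growth read once vehicle control cultures reached saturation at 30 °C; 1 = growth at the plate median or of vehicle wells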
Settings: growth OD

Measured: normalized growth

CC(C)CCCC(C)C1CC[C@@]2(C)C3=C(CC[C@]12C)[C@@]1(C)CC[C@H](O)C(C)(C)C1CC3 (stereo partly specified)
inactive: S. cerevisiae deletion strains, locus YAL013W, strain DEP1, stronger effect = lower value 1.01 | S. cerevisiae deletion strains, locus YBR021W, strain FUR4, stronger effect = lower value 0.959 | S. cerevisiae deletion strains, locus YBR229C, strain ROT2, stronger effect = lower value 1 | S. cerevisiae deletion strains, locus YCL029C, strain bik1, stronger effect = lower value 0.976 | S. cerevisiae deletion strains, locus YDL035C, strain GPR1, stronger effect = lower value 1 | S. cerevisiae deletion strains, locus YDL074C, strain BRE1, stronger effect = lower value 1.06 | S. cerevisiae deletion strains, locus YDL101C, strain DUN1, stronger effect = lower value 1.01 | S. cerevisiae deletion strains, locus YDL134C, strain PPH21, stronger effect = lower value 0.997 | S. cerevisiae deletion strains, locus YDL185W, strain tfp1, stronger effect = lower value 0.985 | S. cerevisiae deletion strains, locus YDL192W, strain arf1, stronger effect = lower value 0.983 | S. cerevisiae deletion strains, locus YDR101C, strain arx1, stronger effect = lower value 0.996 | S. cerevisiae deletion strains, locus YDR150W, strain NUM1, stronger effect = lower value 1 | S. cerevisiae deletion strains, locus YDR162C, strain NBP2, stronger effect = lower value 1.02 | S. cerevisiae deletion strains, locus YDR318W, strain mcm21, stronger effect = lower value 0.974 | S. cerevisiae deletion strains, locus YDR388W, stronger effect = lower value 0.981 | S. cerevisiae deletion strains, locus YDR502C, strain sam2, stronger effect = lower value 0.99 | S. cerevisiae deletion strains, locus YEL061C, strain CIN8, stronger effect = lower value 1.01 | S. cerevisiae deletion strains, locus YER110C, stronger effect = lower value 0.975 | S. cerevisiae deletion strains, locus YER155C, strain BEM2, stronger effect = lower value 1 | S. cerevisiae deletion strains, locus YER167W, strain BCK2, stronger effect = lower value 0.99 | S. cerevisiae deletion strains, locus YGL078C, strain dbp3, stronger effect = lower value 0.993 | S. cerevisiae deletion strains, locus YGL086W, strain mad1, stronger effect = lower value 0.986 | S. cerevisiae deletion strains, locus YGL248W, strain PDE1, stronger effect = lower value 0.995 | S. cerevisiae deletion strains, locus YGR078C, strain PAC10, stronger effect = lower value 1.04 | S. cerevisiae deletion strains, locus YGR135W, strain pre9, stronger effect = lower value 0.995 | S. cerevisiae deletion strains, locus YGR229C, strain SMI1, stronger effect = lower value 1.03 | S. cerevisiae deletion strains, locus YGR252W, strain gcn5, stronger effect = lower value 0.95 | S. cerevisiae deletion strains, locus YHR030C, strain SLT2, stronger effect = lower value 0.998 | S. cerevisiae deletion strains, locus YHR079C, strain IRE1 (second series), stronger effect = lower value 0.982 | S. cerevisiae deletion strains, locus YHR094C, strain hxt1, stronger effect = lower value 0.985 | S. cerevisiae deletion strains, locus YHR129C, strain ARP1, stronger effect = lower value 1 | S. cerevisiae deletion strains, locus YHR200W, strain rpn10, stronger effect = lower value 0.981 | S. cerevisiae deletion strains, locus YIL066C, strain RNR3, stronger effect = lower value 1.01 | S. cerevisiae deletion strains, locus YIL073C, strain SPO22, stronger effect = lower value 0.918 | S. cerevisiae deletion strains, locus YIL125W, strain kgd1, stronger effect = lower value 0.992 | S. cerevisiae deletion strains, locus YIR030C, strain dcg1, stronger effect = lower value 0.987 | S. cerevisiae deletion strains, locus YJL095W, strain BCK1, stronger effect = lower value 1.06 | S. cerevisiae deletion strains, locus YJL134W, strain LCB3, stronger effect = lower value 0.994 | S. cerevisiae deletion strains, locus YJL168C, strain set2, stronger effect = lower value 0.985 | S. cerevisiae deletion strains, locus YJL187C, strain SWE1 (second series), stronger effect = lower value 1 | S. cerevisiae deletion strains, locus YJR043C, strain POL32, stronger effect = lower value 0.987 | S. cerevisiae deletion strains, locus YJR075W, strain HOC1, stronger effect = lower value 1.03 | S. cerevisiae deletion strains, locus YKL009W, strain mrt4, stronger effect = lower value 0.939 | S. cerevisiae deletion strains, locus YKL068W, stronger effect = lower value 1 | S. cerevisiae deletion strains, locus YKL085W, strain MDH1 (second series), stronger effect = lower value 0.988 | S. cerevisiae deletion strains, locus YKL085W, strain MDH1, stronger effect = lower value 0.988 | S. cerevisiae deletion strains, locus YKL190W, strain CNB1, stronger effect = lower value 1 | S. cerevisiae deletion strains, locus YKR001C, strain vps1, stronger effect = lower value 0.984 | S. cerevisiae deletion strains, locus YLR039C, strain RIC1, stronger effect = lower value 0.985 | S. cerevisiae deletion strains, locus YLR058C, strain SHM2, stronger effect = lower value 1 | S. cerevisiae deletion strains, locus YLR102C, strain apc9, stronger effect = lower value 0.993 | S. cerevisiae deletion strains, locus YLR262C, strain YPT6, stronger effect = lower value 0.976 | S. cerevisiae deletion strains, locus YLR268W, strain sec22, stronger effect = lower value 0.996 | S. cerevisiae deletion strains, locus YLR330W, strain CHS5, stronger effect = lower value 1 | S. cerevisiae deletion strains, locus YLR342W, strain FKS1 (second series), stronger effect = lower value 0.96 | S. cerevisiae deletion strains, locus YLR371W, strain rom2, stronger effect = lower value 0.98 | S. cerevisiae deletion strains, locus YLR418C, strain cdc73, stronger effect = lower value 1.04 | S. cerevisiae deletion strains, locus YML016C, strain PPZ1, stronger effect = lower value 0.997 | S. cerevisiae deletion strains, locus YML032C, strain rad52, stronger effect = lower value 0.966 | S. cerevisiae deletion strains, locus YML124C, strain tub3, stronger effect = lower value 0.982 | S. cerevisiae deletion strains, locus YMR078C, strain ctf18, stronger effect = lower value 0.972 | S. cerevisiae deletion strains, locus YMR223W, strain ubp8, stronger effect = lower value 0.965 | S. cerevisiae deletion strains, locus YMR263W, strain SAP30, stronger effect = lower value 1.03 | S. cerevisiae deletion strains, locus YMR307W, strain GAS1, stronger effect = lower value 0.957 | S. cerevisiae deletion strains, locus YNL067W, strain RPL9B, stronger effect = lower value 1.04 | S. cerevisiae deletion strains, locus YNL128W, strain TEP1, stronger effect = lower value 1.04 | S. cerevisiae deletion strains, locus YNL153C, strain GIM3, stronger effect = lower value 1.02 | S. cerevisiae deletion strains, locus YNL233W, strain BNI4, stronger effect = lower value 1.01 | S. cerevisiae deletion strains, locus YNL250W, strain rad50, stronger effect = lower value 1.02 | S. cerevisiae deletion strains, locus YNL271C, strain bni1, stronger effect = lower value 0.988 | S. cerevisiae deletion strains, locus YNL298W, strain CLA4, stronger effect = lower value 0.967 | S. cerevisiae deletion strains, locus YNL307C, strain MCK1, stronger effect = lower value 0.959 | S. cerevisiae deletion strains, locus YNL322C, strain KRE1, stronger effect = lower value 1.01 | S. cerevisiae deletion strains, locus YNR052C, strain pop2, stronger effect = lower value 0.98 | S. cerevisiae deletion strains, locus YOL006C, strain TOP1, stronger effect = lower value 1.03 | S. cerevisiae deletion strains, locus YOL012C, strain htz1 0.94 | S. cerevisiae deletion strains, locus YOL147C, strain pex11, stronger effect = lower value 0.989 | S. cerevisiae deletion strains, locus YOR061W, strain CKA2, stronger effect = lower value 1.01 | S. cerevisiae deletion strains, locus YOR069W, strain VPS5, stronger effect = lower value 0.995 | S. cerevisiae deletion strains, locus YOR136W, strain idh2, stronger effect = lower value 0.979 | S. cerevisiae deletion strains, locus YOR144C, strain elg1, stronger effect = lower value 0.994 | S. cerevisiae deletion strains, locus YOR184W, strain ser1, stronger effect = lower value 0.932 | S. cerevisiae deletion strains, locus YOR316C, strain cot1, stronger effect = lower value 0.985 | S. cerevisiae deletion strains, locus YPL055C, strain LGE1, stronger effect = lower value 1.05 | S. cerevisiae deletion strains, locus YPL241C, strain CIN2, stronger effect = lower value 1 | S. cerevisiae deletion strains, locus YPR119W, strain clb2, stronger effect = lower value 0.999 | S. cerevisiae deletion strains, locus YPR141C, strain kar3, stronger effect = lower value 0.993 | S. cerevisiae deletion strains, locus YPR163C, strain tif3, stronger effect = lower value 0.981 | S. cerevisiae deletion strains, locus YPR167C, strain met16, stronger effect = lower value 0.994 | S. cerevisiae deletion strains, strain wtn01, stronger effect = lower value 0.985 | S. cerevisiae strains, strain wild type, stronger effect = lower value 0.957
